# Screens from PubChem.
# CHX counter = counter-screen hit for Shiga toxin inhibitors, cycloheximide | cell reporter, cycloheximide protein synthesis inhibition counterscreen | max response, % | 300,000 tested, 12% active; in the data active means max response mostly above about 13%, no sharp cut-off; inactive means mostly below about 14%; further: read at 38.3 µM for the half of the compounds with a filed dose; 0% is about no effect
# HCV inhibitor = inhibitors of hepatitis C virus infection; 340,000 tested, 3.4% active; Potency, µM (series often up to 41.8 µM), for the others: at the top dose activity change, negative = inhibition, hits mostly inhibitors; Huh7.5.1 HCVcc-Cre infection, luciferase reporter, 44 h; further: potency means the concentration at half of the fitted maximal effect; on the % scale 0 is the no-effect control and ±100 the full control effect
#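 Cells (1,000/well) were plated 4 h before compound, then infected with HCVcc-Cre virus (~0.5 moi). After 44 h further culture, infection was read as luciferase luminescence following a 15 min substrate incubation at room temperature.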
# Pf growth 96h = P. falciparum growth inhibition at 96 hours; P. falciparum luciferase reporter growth, 96 h; Potency, µM (highest dose often 28.7 µM), for inactives: top-dose activity change, negative = inhibition, hits mostly inhibitors; 320,000 tested, 6.9% active; AID 504834; further: potency means the concentration at half of the fitted maximal effect; on the % scale 0 is the no-effect control and ±100 the full control effect
#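 Plates of compound plus infected erythrocytes (2% hematocrit, 0.05% parasitemia final) incubate 96 hours, 37 C, 5% CO2. Detection reagent added; reduced luminescence from the parasites' luciferase reporter flags inhibition.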
# Pf growth 48h = inhibits P. falciparum growth in the first generation, 48 h; P. falciparum luciferase growth in erythrocytes, 48 h; Potency, µM (top dose mostly 28.7 µM), for inactives: top-dose activity change, negative = inhibition, hits mostly inhibitors; 310,000 tested, 5.9% active; further: potency means the concentration at half of the fitted maximal effect; on the % scale 0 is the no-effect control and ±100 the full control effect
#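 Erythrocytes infected with P. falciparum carrying an integrated firefly luciferase reporter (2% hematocrit, 0.1% parasitemia final) were exposed to compounds in RPMI 1640 with 0.5% Albumax at 37 C, 5% CO2. Growth inhibition was scored as reduced luminescence.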
# Shiga toxin inh = inhibitors of Shiga toxin in Vero cells. 290,000 tested, 9.2% active. AID 2315. inhibition, % at 38.7 µM. Vero cells, Shiga toxin protein synthesis inhibition reporter; in the data active means inhibition mostly above about 28%, no sharp cut-off; inactive means mostly below about 43%; further: 0% is about no effect
# HCMV antiviral = inhibitors of human cytomegalovirus; AID 1259415; activity change, negative = inhibition, % at 57.5 µM; HFF cells, HCMV-luciferase reporter, 72 h; active compounds read low; 410,000 tested, 4.5% active; in the data active means activity change below about -60%; inconclusive means no clear call, values can overlap the other calls; inactive means above about -39%; further: on the % scale 0 is the no-effect control and ±100 the full control effect
#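 Compounds were evaluated in HFFs infected with an HCMV luciferase reporter virus (MOI 1 PFU/cell). Luciferase in lysates collected 72 h post infection served as the replication measure.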
# An asterisk follows results filed as active; i = inactive; ? = inconclusive; · = no result given; + = active, no number; [ ] = remark or other dose. Sampled rows, rich in hits. Any-hit rate of the full collection: about 21%. Unless noted, the call rests on the fitted dose curve; in most records, active means well fitted inhibition curve with a large enough effect; inconclusive means small, poorly fitted or top-dose-only effect, or another doubt; inactive means no such curve, though single readings can be large or run the other way.
SMILES,CHX counter,HCV inhibitor,Pf growth 96h,Pf growth 48h,Shiga toxin inh,HCMV antiviral
O=C1[C@H]2[C@@H](c3ccc(F)cc3)N3C(=O)N(c4ccc(Br)cc4)C(=O)[C@@]3(Cc3ccc(Cl)cc3)[C@H]2C(=O)N1C1CCCCC1,-1.9,2.4%,3.29µM*,?,7.6,-9.5
C/C(=N\NC(=S)Nc1ccccc1C)c1ccc(O)cc1,12.6*,-19.4%,?,0.0%,42.6,·
COc1ccccc1CNS(=O)(=O)c1ccc(-n2cnnn2)c(OC)c1,-5.8,-9.2%,9.28µM*,6.0%,-2.7,3.5
COCCNC(=S)Nc1ccc2nsnc2c1,16.4*,7.4%,20.8%,35.7%,-18.6,37.6
COc1ccc(CC(=O)OCC(=O)c2c[nH]c3ccccc23)cc1,·,?,-111.6%,8.28µM*,·,-2.3
O=C1C2=C(C(=O)c3ccccc31)C1O[C@](c3ccsc3)(Cc3c1ccc1ccccc31)O2,32.5*,·,?,?,+,·
O=C(c1cc2cc([N+](=O)[O-])ccc2s1)N1CCCCC1,28.3*,4.3%,138.7%,85.2%,35.2,7.6
O=C(Cc1ccccc1)Nc1c[nH]c(=O)[nH]c1=O,4.7,0.4%,?,4.2%,-8.4,?
COc1ccc(C2C(C(=O)Nc3cccnc3)=C(C)Nc3nc(-c4ccccc4)nn32)cc1OC (centres undefined),·,·,·,·,·,13.1
CC(=O)N1CCc2cc(CNC(=O)Nc3ccccc3C(F)(F)F)ccc21,·,·,·,·,·,10.2
COc1ccc(N2CCN(C(C)C(=O)Nc3nnc(C)s3)CC2)cc1 (centres undefined),1.2,3.8%,179.6%,5.1%,2.9,24.1
COc1ccc(C)cc1NC(=O)Cn1c(=O)oc2cc(S(=O)(=O)N3CCCCC3)ccc21,·,·,·,·,·,-25.8
N#CC1CN(Cc2ccccc2)CN(Cc2ccccc2)C1,1.6,7.4%,?,-12.9%,11.7,-62.5*
O=C(Nc1ccc(-c2nc3ccccc3[nH]2)cc1)C1CCCO1 (centres undefined),11.8,5.7%,4.5%,78.8%,18.5,-9.7
c1ccc2c(Oc3ccc4c(c3)OCO4)nncc2c1,29.4*,-1.8%,152.9%,127.6%,76.0*,34.1
COc1ccc(NC(=O)C2(C)Cc3c(-c4ccc(NC(C)=O)cc4)ccnc3O2)cn1 (centres undefined),·,·,·,·,·,-6.0
COc1ccc(NS(=O)(=O)c2cccc(C(=O)N/N=C/c3cccs3)c2)cc1,-2.0,-25.3%,?,?,18.8,56.6
CCOc1nc(NCCc2ccc(OC)c(OC)c2)nc(N2CCN(c3ccc(OC)cc3)CC2)n1,-4.0,1.8%,-18.3%,·,-8.9,68.9
CCOC(=O)c1ccc(NC(=O)c2c(NCc3sccc3C)sc3c2CCC(C)C3)cc1 (centres undefined),·,·,·,·,·,-19.2
O=C(NNC(=O)c1csc(-c2ccccc2)n1)c1ccccc1,·,·,·,·,·,-19.7
Cc1ccc2nc(-c3cccc(NC(=O)c4ccc5c(c4)OCCO5)c3)oc2c1,20.4*,?,5.9%,138.5%,33.8,18.9
CCCn1nnc(NC(=O)C(C)C)n1,-1.3,9.5%,0.0%,-14.2%,26.6,15.3
Cc1ccc(CNC(=O)CCS(=O)(=O)Cc2ccc(C)cc2)cc1,-5.5,10.0%,17.3%,-18.4%,-10.6,0.0
CC1CC(C)CN(C(=O)c2cc3ccccc3o2)C1 (centres undefined),·,?,-80.6%,?,·,-16.1
O=c1cc(-c2ccccc2)c2cc(Cl)ccc2[nH]1,-6.5,-6.9%,15.3%,7.0%[0.00184 µM],-9.9,?
SMILES,CHX counter,HCV inhibitor,Pf growth 96h,Pf growth 48h,Shiga toxin inh,HCMV antiviral
O=C(CSCc1cccc(CSCC(=O)Nc2ccc3ccccc3c2)n1)Nc1ccc2ccccc2c1,1.7,10µM*,·,·,-3.8,-82.2*
COc1cccc(NC(=O)CN(C)C(C)C(=O)Nc2ccc(S(=O)(=O)N3CCOCC3)cc2)c1 (centres undefined),4.7,-3.0%,4.65µM*,5.22µM*,-16.2,-16.6
CCN(CC)S(=O)(=O)c1ccc(N2CCCCC2)c(C(=O)Nc2ccccc2N2CCOCC2)c1,-3.3,5.62µM*,4.15µM*,·,-15.2,?
CC1CC(C)CN(C(=O)CSc2nnc(N)s2)C1 (centres undefined),-2.0,5.8%,40.0%,-24.2%,-4.8,-3.0
CC(=O)Nc1ccc(NC(=O)Nc2cccc(Cl)c2)cc1,27.3*,-25.0%,60.5%,0.0%,49.6*,25.2
COc1ccc(C(=O)COC(=O)CCn2nnc(-c3cccc(O)c3OC)n2)cc1,-2.7,3.4%,11.7µM*,-6.8%,-5.0,-34.0
Cc1ccc(C)c(NC(=O)CN(C)C(=O)C2CCN(C(=O)Nc3ccccc3)CC2)c1,·,3.2%,0.5%,-7.7%,·,-33.0
CN(Cc1ccccc1)C(=O)COC(=O)c1cc(=O)[nH]c2ccccc12,·,18.5%,·,·,·,5.4
COc1ccc(NC(=O)CC2Oc3ccc(C)cc3NC2=O)cc1 (centres undefined),-7.9,-3.6%,?,·,-9.2,-38.5
O=C(COc1ccc(C(=S)N2CCCC2)cc1)Nc1ccc(F)cc1,7.7,-26.3%,10.4µM*,-21.8%,22.6,?
COc1ccc2sc(C)cc(=O)c2c1,·,·,·,·,·,-14.8
COc1ccc(C(=O)OC(C)C(=O)NC2CCCCC2C)cc1S(=O)(=O)N1CCOCC1 (centres undefined),·,8.7%,9.1%,?,·,-98.0*
COc1cccc(-c2cc3c(-n4cccc4)ncnc3o2)c1,11.7,?,-0.9%,49.7%,43.1*,30.0
Cc1ccc(NC(=O)COC(=O)c2cc(=O)c3cc(F)ccc3o2)cc1,·,8.2%,13.1%,3.8%,·,-4.1
CC(=O)c1sc(NC(=O)c2ccc(C)c(C)c2)nc1C,47.0*,?,476.4%,428.8%,46.5*,42.6
S=c1[nH]nc(-c2ccc(Cl)cc2Cl)n1-c1ccccc1,39.7*,1.8%,?,194.2%,·,55.1
CC/C(=N\NC(C)=O)c1ccc(OC(F)F)cc1,8.5,·,-0.2%,7.9%,-14.5,·
Cc1ccc(OCc2cc(C(=O)N3CCN(C4CCCCC4)CC3)no2)cc1C,52.2*,-26.0%,37.2%,?,65.4*,114.2
Cc1cc(NCCc2c[nH]c3ccccc23)ccc1Nc1cccnc1,·,·,·,·,·,-86.7*
CC(=O)Nc1cccc(NC(=O)CSc2ncc(C(=O)Nc3ccccc3)c(=O)n2C)c1,·,11.2µM*,3.5%,?,·,9.5
COc1cc(NC(=O)C(CC(C)C)NS(=O)(=O)c2ccc3c(c2)CCCC(=O)N3)cc(OC)c1 (centres undefined),·,·,·,·,·,13.8
CC1CN(Cc2csc(-c3ccc(Cl)cc3)n2)CC(C)O1 (centres undefined),47.3,11.2µM*,251.4%,176.8%,116.8*,?
Cc1cc(Nc2ccc(Cl)cc2)nc(-c2ccccc2O)n1,15.1,11.2µM*,?,?,46.3,-31.6
CS(=O)(=O)N1CCC(C(=O)Nc2cccc(C(F)(F)F)c2)CC1,-1.5,5.2%,·,10.2%,-8.0,20.6
CCc1ccccc1NCc1nnc2n1CCCCC2,·,·,·,·,·,3.1
COc1ccc(/C=N/n2cnc3c([nH]c4ccccc43)c2=O)cc1COc1ccccn1,1.1,·,?,-8.2%,-1.8,·
